Compound activity: PubChem, National Center for Advancing Translational Sciences (NCATS)
Pol eta inh-1: inhibitors of human DNA polymerase eta. Potency, µM (series often up to 114 µM), for the others: at the highest dose activity change, negative = inhibition, most hits filed as inhibitors. 390,000 tested, 1.2% active. Q9Y253. recombinant Pol eta, fluorescent DNA replication assay. AID 588591; also: potency is read from the fitted curve at half-maximal effect; % is scaled to controls: 0 for no effect and ±100 for the full control effect
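Pol eta (10 nM) was preincubated with compounds for 15 min at room temperature, after which fluorescent replication substrate (50 nM final) was added to start the reaction. Fluorescence was read kinetically at 0 and 10 min.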
Pol beta inh: blocks human DNA polymerase beta activity; P06746; Pol beta primer extension/strand displacement, fluorescence kinetic; Potency, µM (titrated, usually from 114 µM), inactives show at the highest dose activity change, negative = inhibition, most hits filed as inhibitors; 340,000 tested, 1.3% active; also: potency is read from the fitted curve at half-maximal effect; % is scaled to controls: 0 for no effect and ±100 for the full control effect
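Pol beta (10 nM) was preincubated with compound for 15 min at room temperature. The reaction was then started with 50 nM substrate and read immediately and after a further 10 min at room temperature.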
Pol iota inh: DNA polymerase iota (human) inhibition; AID 588590; Potency, µM (highest dose often 115 µM), without a hit: top-dose activity, negative = inhibition, usual class: inhibitors; Q9UNA4; Pol iota fluorescent replication assay, 10 min; 390,000 tested, 1% active; also: potency is read from the fitted curve at half-maximal effect
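Fluorescent replication assay read twice, at 0 min and 10 min after adding 50 nM (final) substrate. Enzyme (10 nM) and compounds were first incubated 15 min at room temperature; enzyme-free buffer wells were negative controls.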
Pol kappa inh-1: inhibitors of human DNA polymerase kappa. purified Pol kappa, fluorescent DNA synthesis assay, 10 min. Potency, µM (series often up to 107 µM), for the others: at the highest dose activity, negative = inhibition, usual class: inhibitors. 400,000 tested, 0.53% active. AID 588579; also: potency is read from the fitted curve at half-maximal effect; % is scaled to controls: 0 for no effect and ±100 for the full control effect
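Enzyme at 10 nM met test compounds for 15 min at room temperature. Substrate addition (50 nM final) began the reaction, which was monitored by fluorescence at 0 and 10 min.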
WRN inhibitor: blocks human WRN helicase. Potency, µM (top dose mostly 114 µM), for inactives: at the highest dose activity change, negative = inhibition, most hits filed as inhibitors. AID 651768. 360,000 tested, 0.46% active. WRN helicase unwinding, fluorescent forked duplex, kinetic; also: potency is read from the fitted curve at half-maximal effect; % is scaled to controls: 0 for no effect and ±100 for the full control effect; nearly all actives have a fitted effect of over 55% in size
Target sequence (Q14191 whole entry, looked up): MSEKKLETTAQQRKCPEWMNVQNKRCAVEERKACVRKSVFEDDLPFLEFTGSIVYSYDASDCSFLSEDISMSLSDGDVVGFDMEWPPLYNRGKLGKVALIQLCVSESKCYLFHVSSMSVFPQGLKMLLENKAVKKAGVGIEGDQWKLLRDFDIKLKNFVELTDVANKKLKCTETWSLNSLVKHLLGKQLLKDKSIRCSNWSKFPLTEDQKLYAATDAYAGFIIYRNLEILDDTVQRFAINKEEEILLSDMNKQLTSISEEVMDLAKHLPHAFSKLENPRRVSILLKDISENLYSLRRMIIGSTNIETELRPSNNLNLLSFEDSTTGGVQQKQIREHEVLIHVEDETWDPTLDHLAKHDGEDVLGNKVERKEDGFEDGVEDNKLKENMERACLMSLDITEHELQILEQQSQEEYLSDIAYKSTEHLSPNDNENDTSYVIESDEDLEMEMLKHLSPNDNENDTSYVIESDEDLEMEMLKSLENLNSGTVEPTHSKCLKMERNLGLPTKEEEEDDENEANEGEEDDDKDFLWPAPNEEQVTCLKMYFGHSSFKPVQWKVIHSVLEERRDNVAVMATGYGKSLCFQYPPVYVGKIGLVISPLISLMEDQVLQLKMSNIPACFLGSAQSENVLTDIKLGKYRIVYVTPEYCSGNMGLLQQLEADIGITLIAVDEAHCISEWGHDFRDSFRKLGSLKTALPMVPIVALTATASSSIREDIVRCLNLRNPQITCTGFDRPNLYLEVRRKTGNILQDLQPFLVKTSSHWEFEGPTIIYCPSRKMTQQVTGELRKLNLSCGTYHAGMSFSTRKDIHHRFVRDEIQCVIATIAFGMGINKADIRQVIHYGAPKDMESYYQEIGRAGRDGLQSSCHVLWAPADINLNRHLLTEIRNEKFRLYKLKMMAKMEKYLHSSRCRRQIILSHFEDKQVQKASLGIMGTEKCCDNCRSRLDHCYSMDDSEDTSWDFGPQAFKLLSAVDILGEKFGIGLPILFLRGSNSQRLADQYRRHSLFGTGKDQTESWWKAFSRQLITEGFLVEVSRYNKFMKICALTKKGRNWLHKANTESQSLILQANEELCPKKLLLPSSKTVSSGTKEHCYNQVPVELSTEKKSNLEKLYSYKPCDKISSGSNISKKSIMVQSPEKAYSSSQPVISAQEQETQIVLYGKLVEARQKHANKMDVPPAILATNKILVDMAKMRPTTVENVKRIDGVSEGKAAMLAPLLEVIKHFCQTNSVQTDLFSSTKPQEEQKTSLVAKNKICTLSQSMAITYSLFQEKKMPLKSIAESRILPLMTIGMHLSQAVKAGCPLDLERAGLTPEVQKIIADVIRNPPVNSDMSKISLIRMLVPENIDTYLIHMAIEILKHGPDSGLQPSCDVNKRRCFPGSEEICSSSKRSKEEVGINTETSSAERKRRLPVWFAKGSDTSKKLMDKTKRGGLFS
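Kinetic fluorescence helicase assay: unwinding of a quenched forked DNA duplex (100 nM final) with 2 mM ATP final raises red fluorescence (525/598 nm). Compounds sat 15 min at room temperature with 20 nM WRN beforehand.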
FEN1 inhibitor: human FEN1 inhibition. Potency, µM (titrated, usually from 114 µM), for the others: at the top dose activity change, negative = inhibition, hits mostly inhibitors. 390,000 tested, 0.35% active. P39748. Recombinant FEN1 flap cleavage, fluorescence, 15 min; also: potency is read from the fitted curve at half-maximal effect; % is scaled to controls: 0 for no effect and ±100 for the full control effect; nearly all actives have a fitted effect of over 65% in size
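Nuclease activity of 10 nM FEN1 was measured after 15 min of room-temperature exposure to titrated compounds, by adding 50 nM flap substrate and reading plates at 0 and 15 min.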
GALK confirm: galactokinase (human) inhibition, confirmation; 150 tested, 70% active; shares compounds with Pol eta inh-1; purified GALK, Kinase-Glo ATP depletion luminescence; Potency, µM (series often up to 115 µM), without a hit: top-dose activity, negative = inhibition, usual class: inhibitors
Redox cycling: redox cycling activity in phenol red-HRP assay; shares compounds with Pol eta inh-1; Phenol red-HRP H2O2 redox cycling, absorbance 600 nm; AID 2035; Potency, µM (titrated, usually from 115 µM), for the others: at the top dose activity change, negative = H2O2 signal, usual class: inhibitors; 150 tested, 40% active
HEK293 tox: HEK-293 cytotoxicity, GALK inhibitor secondary | shares compounds with Pol eta inh-1 | HEK-293 viability, ATP luminescence (CellTiter-Glo), 24/48 h | Potency, µM (highest dose often 46.1 µM), for the others: at the top dose activity change, negative = cytotoxicity, most hits filed as inhibitors | 170 tested, 10% active | AID 2547; also: potency is read from the fitted curve at half-maximal effect; % is scaled to controls: 0 for no effect and ±100 for the full control effect
Pol kappa inh-2: confirmation of human DNA polymerase kappa inhibitors; shares compounds with Pol eta inh-1; Potency, µM, actives largely listed as inhibitors; purified Pol-kappa, fluorescent strand-displacement substrate; AID 720501; 920 tested, 76% active; also: potency is read from the fitted curve at half-maximal effect
Pol eta inh-2: Pol eta (human) inhibition, cherry-pick confirmation; Pol eta primer extension, TAMRA/BHQ fluorescence, 10 min; 2,600 tested, 64% active; Potency, µM, actives largely listed as inhibitors; shares compounds with Pol eta inh-1; also: potency is read from the fitted curve at half-maximal effect
* = called active by the depositor; ? = inconclusive; . = no result shown; [ ] = another dose, or the depositor's remark. Rows were chosen to be rich in hits. Some 2.4% of all compounds tested hit in one or more screens of this group. Calls follow the shape of the dose curve; as a rule, active = well fitted curve in the direction sought with a large enough effect; inconclusive = small, poorly fitted or top-dose-only effect, or another doubt; inactive = no such curve, though single readings can be large; an effect the other way counts as inactive or inconclusive.

SMILES | Pol eta inh-1 | Pol beta inh | Pol iota inh | Pol kappa inh-1 | WRN inhibitor | FEN1 inhibitor | Pol eta inh-2 | others
Cc1ccc(S(=O)(=O)N2CCN(c3nc(-c4cncnc4)nc4ccccc34)CC2)cc1 | . | . | -2.1% | -5.0% | . | -7.0% | .
CC(=O)c1ccc(NC(=O)c2ccc3c(c2)C(=O)N(c2ccccn2)C3=O)cc1 | -15.3% | -18.4% | 14.7% | 3.2% | -5.5% | -1.3% | .
Cc1ccc(C(=O)CSC2=C(C#N)C(c3ccco3)CC(=O)N2)c(C)c1 (stereo not drawn) | 79.4µM* | 31.6µM* | 17.8µM* | ? | ? | -0.7% | ?
CN(C)S(=O)(=O)c1ccc(Cl)c(NC(=O)COC(=O)/C=C/c2ccco2)c1 | ? | ? | ? | -30.1% | -15.0% | 1.0% | ?
CC(=O)Nc1ccc(NC(=O)COC(=O)c2ccc(S(=O)(=O)NCc3ccco3)cc2)cc1 | -6.9% | . | -17.2% | -11.9% | 1.8% | 0.0% | .
COc1ccc(-c2ccc(N(C)C)cc2)cc1C1C2C=CCCC2(C)C(=O)N1Cc1ccccc1 (stereo not drawn) | . | . | -18.9% | -3.7% | . | -29.1% | .
CC(C)c1ccc[n+](-c2nc([O-])sc2C=O)c1 | -12.4% | 12.4% | -0.3%[58.9 µM] | -6.9% | -3.1% | 4.8% | .
COc1ccc(NC(=O)/C(C#N)=C/c2ccc(-c3ccc(Cl)c(C(=O)O)c3)o2)cc1 | 22.4µM* | -0.3% | ? | -26.3% | -10.7%[11.6 µM] | ? | . | Pol kappa inh-2=?
CCOc1ccc(NC(=O)Cn2nnc(C(=O)NCCc3ccccc3)c2N)cc1 | ? | ? | ? | ? | . | 3.5% | . | Pol kappa inh-2=?
Cc1c(C(=O)Nc2ccccc2)cn2c(nc3ccccc32)c1C#N | -15.8% | 22.2% | -0.3% | -0.2% | -12.9% | -7.0% | .
CC(=C/C(=O)O)/C=C/c1ccco1 | ? | ? | 89.1µM* | ? | -8.3%[11.6 µM] | -15.0% | ?
Cc1cc(NC(=O)CS(=O)CC(=O)Nc2c(C)cccc2C)ccc1-n1cnnn1 (stereo not drawn) | -8.2% | 49.0% | -0.9% | -0.3% | 6.5% | 0.0% | .
CC(=O)Nc1ccc(OCc2cccc(-c3nc4ccccc4c(=O)n3Cc3ccco3)c2)cc1 | . | . | . | . | . | . | ?
CCN(CC)Cc1cc(O)c(CN(CC)CC)cc1O | 50.1µM* | 3.55µM* | ? | 8.91µM* | 50.1µM* | ? | ?
CCC[C@H](NC(=O)[C@H](CC(C)C)N(C)C(=O)CNC(=O)[C@@H](NC(=O)[C@H](Cc1ccccc1)NC(=O)[C@H](CCCCN)NC(=O)[C@@H](N)CC(=O)O)C(C)C)C(N)=O | . | . | . | 16.7%[60.1 µM] | . | . | .
Cc1cccc(NC(=O)c2sc3nc(-c4cc5ccc(O)cc5oc4=O)[nH]c(=O)c3c2C)c1 | ? | ? | 41.4% | -3.2% | . | -8.5% | ?
O=C(O)CCCN1C(=O)/C(=C\C(Cl)=C\c2ccccc2)SC1=S | 10µM* | ? | ? | ? | ? | ? | 23.9* | Pol kappa inh-2=37.7*
O=C1NC(=Nc2ccccc2)S/C1=C\c1ccccc1 | -11.5% | -1.0% | 9.1% | -9.3% | -3.7% | 4.4% | .
CCOC(=O)c1sc(NC(=O)c2ccc3nc[nH]c3c2)nc1C | ? | ? | ? | -25.4% | ? | -30.4% | ?
Cc1c(C(=O)O)cccc1-c1ccc(C=O)o1 | 5.01µM* | 28.2µM* | ? | ? | -18.9%[57.1 µM] | -12.4% | 84.9*
O=C(c1ccc2c(c1)N(Cc1cccc(F)c1)C(=O)c1ccccc1S2)N1CCCC1 | 79.4µM* | 39.8µM* | 79.4µM* | 1.5%[60.1 µM] | . | 5.9% | ? | Pol kappa inh-2=?
CCCC[C@H](NC(=O)[C@H](CC(C)C)NC(=O)CNC(=O)[C@@H](NC(=O)[C@H](Cc1ccccc1)NC(=O)[C@H](CO)NC(=O)[C@@H](N)CC(=O)O)C(C)C)C(N)=O | . | . | . | 13.6%[60.1 µM] | . | . | .
CC(C)(C)n1ncc2c(=O)n(Cc3c(F)ccc(F)c3Cl)cnc21 | . | . | 7.1% | -18.2% | . | -7.2% | .
Cc1cccc2cc(/C=N/NC(=O)c3ccccc3O)c(Cl)nc12 | ? | 28.2µM* | -13.6% | -3.1% | ? | 0.9% | ?
Nc1ncnc2c1[nH]c(=S)n2C1OC(CO)C(O)C1O (stereo not drawn) | . | . | -7.2% | 7.8% | . | -12.2% | .
SMILES | Pol eta inh-1 | Pol beta inh | Pol iota inh | Pol kappa inh-1 | WRN inhibitor | FEN1 inhibitor | Pol eta inh-2 | others
O=c1c2ccccc2nc2c3ccccc3c(NCc3ccccn3)nn12 | ? | ? | 17.0% | -11.0% | -19.0%[11.6 µM] | ? | 47.8* | Pol kappa inh-2=26.7*
O=C1C=CC(=O)c2c1ccc1c2ccc2ccccc21 | . | . | . | -18.9%[12 µM] | . | . | .
CC(NC(=O)c1cccs1)C(c1cccs1)N1CCN(c2ccccc2)CC1 (stereo not drawn) | -17.8% | 25.5% | ? | -5.4% | -8.9% | 7.6% | .
COc1ccc(/C=C/C(=O)O)cc1S(=O)(=O)NCc1ccco1 | 56.2µM* | ? | ? | -20.8% | -2.9% | -8.0% | 67.5*
COc1ccc(N=c2nc(-c3ccccc3)n(-c3ccc(C)cc3)s2)cc1 | . | . | 12.3% | -9.9% | . | 1.3% | .
Cc1ccc2oc(-c3cccc(NC(=S)NC(=O)c4cccs4)c3)nc2c1 | 2.0% | -9.9% | 32.0% | 3.5% | 7.5% | -1.4% | .
CCCCCCCCC(=O)c1c(OC)oc(C=O)cc1=O | 22.4µM* | . | . | . | -12.7%[11.6 µM] | . | ? | Pol kappa inh-2=?
COC(C)(C)[C@H](O)COc1c2ccoc2cc2oc(=O)ccc12 | -4.5% | -23.6% | 4.9% | -19.6% | -6.2% | -1.8% | .
COc1ccc(Nc2c3c(nc4ccc(NC(=O)/C=C/c5cccc(OC)c5OC)cc24)CCCC3)cc1OC | -7.5% | ? | ? | 12.6µM* | . | -5.1% | . | Pol kappa inh-2=3.36*
